{"source": "the supplement of paper PMC12582362", "note": "Structures can show the parent of a compound that is named as a salt. Among all 1,500 compounds or so, about 30 (2%) showed activity. What follows is part of a selection rich in actives, with near analogues and random picks from the rest. Unmarked numbers belong to inactive results.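 How the source made its calls: active = robust z-score below -2; a few such results were not called.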"}
{"tested_on": "optoTopBP1 Flp-In 293 T-REx (HEK293) cells", "test": "light-induced TopBP1 condensate (nuclear foci) count, plate-normalised robust z-score vs non-control wells; higher = more TopBP1 condensates (negative = condensation inhibitor), active = hit call of the paper", "conditions": "10 µM; incubation time 2 h"}
{"smiles": "COC(=O)Nc1nc2cc(C(=O)c3ccc(F)cc3)ccc2[nH]1", "note": "[Flubendazol]", "light-induced TopBP1 condensate (z-score)": "-2.01 (active)"}
{"smiles": "COc1cc(C(=O)NCc2ccc(OCCN(C)C)cc2)cc(OC)c1OC", "note": "[Trimethobenzamide hydrochloride]", "light-induced TopBP1 condensate (z-score)": -0.218}
{"smiles": "Nc1ncn(C2OC(CO)C(O)C2O)c(=O)n1", "note": "(stereo not drawn) [Azacytidine-5]", "light-induced TopBP1 condensate (z-score)": 0.0662}
{"smiles": "CCC[C@@H]1C[C@@H](C(=O)N[C@@H]([C@H]2O[C@H](SC)[C@H](O)[C@@H](O)[C@H]2O)[C@H](C)Cl)N(C)C1", "note": "[Clindamycin hydrochloride]", "light-induced TopBP1 condensate (z-score)": 0.556}
{"smiles": "CC(C)(S)C(N)C(=O)O", "note": "(racemic) [D,L-Penicillamine]", "light-induced TopBP1 condensate (z-score)": 1.98}
{"smiles": "COc1cc(NS(=O)(=O)c2ccc(N)cc2)nc(OC)n1", "note": "[Sulfadimethoxine]", "light-induced TopBP1 condensate (z-score)": 0.224}
{"smiles": "CCCOc1ccc2[nH]c(NC(=O)OC)nc2c1", "note": "[Oxibendazol]", "light-induced TopBP1 condensate (z-score)": "-3.01 (active)"}
{"smiles": "Cc1nccn1CC1CCc2c(c3ccccc3n2C)C1=O", "note": "(stereo not drawn) [Ondansetron Hydrochloride]", "light-induced TopBP1 condensate (z-score)": 1.05}
{"smiles": "CC(=O)N[C@H]1[C@H]([C@H](O)[C@H](O)CO)OC(C(=O)O)=C[C@@H]1NC(=N)N", "note": "[Zanamivir]", "light-induced TopBP1 condensate (z-score)": -0.513}
{"smiles": "CC(C)NC(=N)NC(=N)Nc1ccc(Cl)cc1", "note": "[Proguanil hydrochloride]", "light-induced TopBP1 condensate (z-score)": -0.256}
{"smiles": "Nc1ccc2cc3ccc(N)cc3nc2c1", "note": "[Proflavine hemisulfate]", "light-induced TopBP1 condensate (z-score)": "-6.85 (active)"}
{"smiles": "CNCCCC12CCC(c3ccccc31)c1ccccc12", "note": "[Maprotiline hydrochloride]", "light-induced TopBP1 condensate (z-score)": -0.0912}
{"smiles": "CC1=C(C)C(=O)C(C(CCCCCC(=O)O)c2ccccc2)=C(C)C1=O", "note": "(stereo not drawn) [Seratrodast]", "light-induced TopBP1 condensate (z-score)": -1.1}
{"smiles": "O=C(NCCO[N+](=O)[O-])c1cccnc1", "note": "[Nicorandil]", "light-induced TopBP1 condensate (z-score)": 0.468}
{"smiles": "C[C@@H](O)[C@H]1C(=O)N2C(C(=O)O)=C(S[C@@H]3CN[C@H](CNS(N)(=O)=O)C3)[C@H](C)[C@H]12", "note": "[Doripenem monohydrate]", "light-induced TopBP1 condensate (z-score)": 1.08}
{"smiles": "OC(CNCC(O)C1CCc2cc(F)ccc2O1)C1CCc2cc(F)ccc2O1", "note": "(stereo not drawn) [Nebivolol hydrochloride]", "light-induced TopBP1 condensate (z-score)": -0.227}
{"smiles": "OCCOCCN1CCN(C2=Nc3ccccc3Sc3ccccc32)CC1", "note": "[Quetiapine hemifumarate]", "light-induced TopBP1 condensate (z-score)": 0.443}
{"smiles": "O=C1c2c(O)cccc2Cc2cccc(O)c21", "note": "[Anthralin]", "light-induced TopBP1 condensate (z-score)": -0.589}
{"smiles": "CO[C@@H]1[C@@H](O[C@@H]2O[C@H](C)[C@@H](O[C@H]3C[C@@](C)(O)[C@@H](O)[C@H](C)O3)[C@H](N(C)C)[C@H]2O)[C@@H](CC=O)C[C@@H](C)[C@@H](O[C@H]2CC[C@H](N(C)C)[C@@H](C)O2)/C=C/C=C/C[C@@H](C)OC(=O)C[C@H]1OC(C)=O", "note": "[Acetyl spiramycin]", "light-induced TopBP1 condensate (z-score)": -0.0623}
{"smiles": "Cc1ccc(C)c(OCCCC(C)(C)C(=O)O)c1", "note": "[Gemfibrozil]", "light-induced TopBP1 condensate (z-score)": 0.575}
{"smiles": "N#C/C(=C1/SCC(c2ccccc2Cl)S1)n1ccnc1", "note": "(stereo not drawn) [Lanoconazole]", "light-induced TopBP1 condensate (z-score)": 0.321}
{"smiles": "Cc1cccc(C)c1OCC(=O)N[C@@H](Cc1ccccc1)[C@@H](O)C[C@H](Cc1ccccc1)NC(=O)[C@H](C(C)C)N1CCCNC1=O", "note": "[Lopinavir]", "light-induced TopBP1 condensate (z-score)": 0.599}
{"smiles": "CO/N=C(\\C(=O)N[C@@H]1C(=O)N2C(C(=O)[O-])=C(C[n+]3ccn4ncccc43)CS[C@H]12)c1nsc(N)n1", "note": "[Cefozopran hydrochloride]", "light-induced TopBP1 condensate (z-score)": 0.96}
{"smiles": "Nc1c2ccccc2nc2ccccc12", "note": "[Aminacrine]", "light-induced TopBP1 condensate (z-score)": -2.02}
{"smiles": "CCC1(c2ccccc2)NC(=O)N(C)C1=O", "note": "(stereo not drawn) [Mephenytoin]", "light-induced TopBP1 condensate (z-score)": 0.477}
{"smiles": "CNC(=O)c1c(I)c(C(=O)NCC(=O)Nc2c(I)c(C(=O)O)c(I)c(C(=O)NCCO)c2I)c(I)c(N(C)C(C)=O)c1I", "note": "[Ioxaglic acid]", "light-induced TopBP1 condensate (z-score)": 1.43}
{"smiles": "O=C1[C@H]2CCCC[C@H]2C(=O)N1CCCCN1CCN(c2nsc3ccccc23)CC1", "note": "[Perospirone]", "light-induced TopBP1 condensate (z-score)": -0.904}
{"smiles": "O=C(NCCCN1CCOCC1)c1ccc(Cl)cc1", "note": "[Eprobemide]", "light-induced TopBP1 condensate (z-score)": 0.149}
{"smiles": "C[C@H]1O[C@@H](O[C@H]2[C@@H](O)C[C@H](O[C@H]3[C@@H](O)C[C@H](O[C@H]4CC[C@@]5(C)[C@H](CC[C@@H]6[C@@H]5C[C@@H](O)[C@]5(C)[C@@H](C7=CC(=O)OC7)CC[C@]65O)C4)O[C@@H]3C)O[C@@H]2C)C[C@H](O)[C@@H]1O", "note": "[Digoxin]", "light-induced TopBP1 condensate (z-score)": "-2.42 (active)"}
{"smiles": "CCCNC(C)(C)C(=O)Nc1ccccc1C", "note": "[Quatacaine]", "light-induced TopBP1 condensate (z-score)": -0.106}
{"smiles": "O=C(Cn1c(=O)sc2ccc(Cl)cc21)N1CCN(CCO)CC1", "note": "[Tiaramide Hydrochloride]", "light-induced TopBP1 condensate (z-score)": 0.609}
{"smiles": "CNCCCC1c2ccccc2C=Cc2ccccc21", "note": "[Protriptyline hydrochloride]", "light-induced TopBP1 condensate (z-score)": "-2.86 (active)"}
{"smiles": "CC(C(=O)O)c1cccc(Oc2ccccc2)c1", "note": "(stereo not drawn) [Fenoprofen calcium salt dihydrate]", "light-induced TopBP1 condensate (z-score)": 0.527}
{"smiles": "N=C(NCCCCCCNC(=N)NC(=N)Nc1ccc(Cl)cc1)NC(=N)Nc1ccc(Cl)cc1", "note": "[Chlorhexidine]", "light-induced TopBP1 condensate (z-score)": 0.68}
{"smiles": "C=C(NC(=O)C(=C)NC(=O)c1csc(C2=N[C@@H]3c4csc(n4)[C@H]4NC(=O)c5csc(n5)[C@H]([C@](C)(O)[C@@H](C)O)NC(=O)[C@H]5CSC(=N5)/C(=C/C)NC(=O)[C@H]([C@@H](C)O)NC(=O)c5csc(n5)[C@]3(CC2)NC(=O)[C@H](C)NC(=O)C(=C)NC(=O)[C@H](C)NC(=O)[C@H]([C@@H](C)CC)N[C@@H]2C=Cc3c([C@H](C)O)cc(nc3[C@H]2O)C(=O)O[C@@H]4C)n1)C(N)=O", "note": "[Thiostrepton]", "light-induced TopBP1 condensate (z-score)": "-3.34 (active)"}
{"smiles": "CC(C)(C)NC[C@H](O)COc1ccccc1C1CCCC1", "note": "[Penbutolol sulfate]", "light-induced TopBP1 condensate (z-score)": -0.793}
{"smiles": "CC(COc1ccccc1)NN", "note": "(stereo not drawn) [Phenoxypropazine dihydrochloride]", "light-induced TopBP1 condensate (z-score)": 0.724}
{"smiles": "C[C@@H]1C[C@H]2[C@@H]3C[C@H](F)C4=CC(=O)C=C[C@]4(C)[C@@]3(F)[C@@H](O)C[C@]2(C)[C@@]1(O)C(=O)COC(=O)C(C)(C)C", "note": "[Flumethasone pivalate]", "light-induced TopBP1 condensate (z-score)": -0.352}
{"smiles": "CC(=O)OCC(=O)[C@@]1(O)CC[C@H]2[C@@H]3CCC4=CC(=O)C=C[C@]4(C)[C@@]3(F)[C@@H](O)C[C@@]21C", "note": "[Isoflupredone acetate]", "light-induced TopBP1 condensate (z-score)": 0.491}
{"smiles": "O=C(Oc1cccc2cccnc12)c1ccccc1", "note": "[Benzoxiquine]", "light-induced TopBP1 condensate (z-score)": -0.428}
{"smiles": "CC=CC(=O)N(CC)c1ccccc1C", "note": "[Crotamiton]", "light-induced TopBP1 condensate (z-score)": -1.09}
{"smiles": "CC[C@]12CCCN3CCc4c(n(c5ccccc45)[C@@](O)(C(=O)OC)C1)[C@@H]32", "note": "[Vincamine]", "light-induced TopBP1 condensate (z-score)": -0.735}
{"smiles": "O=C(CCCCC(=O)Nc1c(I)cc(I)c(C(=O)O)c1I)Nc1c(I)cc(I)c(C(=O)O)c1I", "note": "[Iodipamide]", "light-induced TopBP1 condensate (z-score)": -0.465}
{"smiles": "COc1cc(NC(C)CCCN)c2ncccc2c1", "note": "(stereo not drawn) [Primaquine diphosphate]", "light-induced TopBP1 condensate (z-score)": -1.07}
{"smiles": "Oc1c(I)cc(Cl)c2cccnc12", "note": "[Clioquinol]", "light-induced TopBP1 condensate (z-score)": -0.446}
{"smiles": "CC(C)=CCC1C(=O)N(c2ccccc2)N(c2ccccc2)C1=O", "note": "[Feprazone]", "light-induced TopBP1 condensate (z-score)": 1.11}
{"smiles": "OC(c1cc(C(F)(F)F)nc2c(C(F)(F)F)cccc12)C1CCCCN1", "note": "(stereo not drawn) [Mefloquine hydrochloride]", "light-induced TopBP1 condensate (z-score)": -1.69}
{"smiles": "CCCCc1ccc2[nH]c(NC(=O)OC)nc2c1", "note": "[Parbendazole]", "light-induced TopBP1 condensate (z-score)": -0.867}
{"smiles": "C[C@]12CCC(=O)C=C1C=C[C@@H]1[C@@H]2CC[C@@]2(C)[C@H]1CC[C@@]21CCC(=O)O1", "note": "[Canrenone]", "light-induced TopBP1 condensate (z-score)": 0.252}
{"smiles": "CN(C)C(=N)NC(=N)N", "note": "[Metformin hydrochloride]", "light-induced TopBP1 condensate (z-score)": -0.726}
{"smiles": "Cn1ccnc1S", "note": "[Methimazole]", "light-induced TopBP1 condensate (z-score)": -0.456}
{"smiles": "Cc1ncc([N+](=O)[O-])n1CC(C)O", "note": "(stereo not drawn) [Secnidazole]", "light-induced TopBP1 condensate (z-score)": 0.994}
{"smiles": "COc1ccc(C2C(=O)c3ccccc3C2=O)cc1", "note": "[Anisindione]", "light-induced TopBP1 condensate (z-score)": 0.789}
{"smiles": "CC(=O)CC(c1ccccc1)c1c(O)c2ccccc2oc1=O", "note": "(stereo not drawn) [Warfarin]", "light-induced TopBP1 condensate (z-score)": 0.476}
{"smiles": "CC(=O)Nc1c(I)c(NC(C)=O)c(I)c(C(=O)O)c1I", "note": "[Diatrizoic acid dihydrate]", "light-induced TopBP1 condensate (z-score)": -0.965}
{"smiles": "CC(C)[C@H]1CC[C@H](C(=O)N[C@H](Cc2ccccc2)C(=O)O)CC1", "note": "[Nateglinide]", "light-induced TopBP1 condensate (z-score)": -0.706}
{"smiles": "Cc1onc(-c2ccccc2)c1-c1ccc(S(N)(=O)=O)cc1", "note": "[Valdecoxib]", "light-induced TopBP1 condensate (z-score)": -1.03}
{"smiles": "C#C[C@]1(O)CC[C@H]2[C@@H]3CCC4=CCCC[C@@H]4[C@H]3CC[C@@]21C", "note": "[Lynestrenol]", "light-induced TopBP1 condensate (z-score)": 1.39}
{"smiles": "CC[N+](C)(CC)CCC[n+]1c(-c2ccccc2)c2cc(N)ccc2c2ccc(N)cc21", "note": "[Propidium iodide]", "light-induced TopBP1 condensate (z-score)": "-3.58 (active)"}
{"smiles": "Cc1cc(C(C)(C)CC(C)(C)C)ccc1OCCOCC[N+](C)(C)Cc1ccccc1", "note": "[Methyl benzethonium chloride]", "light-induced TopBP1 condensate (z-score)": -0.593}
{"smiles": "N=c1ccn2c(n1)O[C@H]1[C@H](O)[C@@H](CO)O[C@H]12", "note": "[Ancitabine hydrochloride]", "light-induced TopBP1 condensate (z-score)": "-2.02 (active)"}
{"smiles": "Cc1cccn2c(=O)c(-c3nnn[nH]3)cnc12", "note": "[Pemirolast potassium]", "light-induced TopBP1 condensate (z-score)": 0.448}
{"smiles": "CN(C)C(=O)COC(=O)Cc1ccc(OC(=O)c2ccc(NC(=N)N)cc2)cc1", "note": "[Camostat mesylate]", "light-induced TopBP1 condensate (z-score)": -0.369}
